# FBA Mtb inh – inhibitors of M. tuberculosis fructose-bisphosphate aldolase | P9WQA3 | purified M. tuberculosis FBA, fluorescence read-out | inhibition, % at 1 µM | hit rate 2.3% among 360,000 | AID 588726; in the data active = inhibition above about 27%;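 note: 0% = vehicle and 100% = reference inhibitor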
# Target sequence (P9WQA3 whole entry, looked up): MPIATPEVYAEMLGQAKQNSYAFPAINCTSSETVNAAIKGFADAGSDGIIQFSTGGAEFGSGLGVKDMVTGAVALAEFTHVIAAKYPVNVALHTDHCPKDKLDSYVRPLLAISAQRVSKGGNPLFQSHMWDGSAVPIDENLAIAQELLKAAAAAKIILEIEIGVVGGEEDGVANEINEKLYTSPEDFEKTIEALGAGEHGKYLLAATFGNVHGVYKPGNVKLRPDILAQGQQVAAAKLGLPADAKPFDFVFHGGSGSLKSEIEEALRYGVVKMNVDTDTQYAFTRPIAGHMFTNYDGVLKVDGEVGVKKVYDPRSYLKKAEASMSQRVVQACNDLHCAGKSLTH
# Mtb hypoxia rep – inhibitors of hypoxia-regulated fluorescent reporter in Mycobacterium tuberculosis; M. tuberculosis hypoxia-regulated fluorescent reporter, fluorescence; fluorescence inhibition, % (concentration not given with the values); hit rate 0.1% among 300,000; AID 1159583; in the data active = fluorescence inhibition mostly above about 23%, no sharp cut-off; inactive = mostly below about 17%
# Mtb bLac sens – beta-lactam sensitization of Mtb H37Rv; inhibition, % at 25 µM; hit rate 0.27% among 330,000; M. tuberculosis H37Rv growth with meropenem, percent inhibition; call rule not given here;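 note: growth measured after seven days incubation then overnight dye step; 0% = bacteria only wells and 100% = bacteria with antibiotic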
# GDH-TPI counter – counter-screen for M. tuberculosis FBA inhibitors: GDH-TPI coupled enzymes. hit rate 1.2% among 360,000. inhibition, % at 4.8 µM. GDH-TPI coupled enzyme counterscreen, NADH absorbance. AID 588335; in the data active = inhibition above about 30%;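 note: 0% = DMSO wells and 100% = wells lacking the enzyme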
# DUSP3 inh – DUSP3 (human) phosphatase inhibition | P51452 | recombinant VHR phosphatase, pNPP absorbance | inhibition, % at 13.3 µM | hit rate 0.52% among 290,000 | AID 1654; in the data active = inhibition above about 50%
# Target sequence (P51452 whole entry, looked up): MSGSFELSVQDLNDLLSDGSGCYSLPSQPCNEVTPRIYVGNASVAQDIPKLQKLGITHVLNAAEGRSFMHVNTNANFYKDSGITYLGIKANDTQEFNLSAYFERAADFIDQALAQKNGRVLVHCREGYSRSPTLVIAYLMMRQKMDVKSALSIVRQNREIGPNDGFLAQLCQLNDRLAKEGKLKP
# * = called active by the depositor; ? = inconclusive; . = not tested or not shown; + = active, no number. Rows were chosen to be rich in hits. Some 3.6% of all compounds tested hit in one or more screens of this group.
SMILES,FBA Mtb inh,Mtb hypoxia rep,Mtb bLac sens,GDH-TPI counter,DUSP3 inh
COc1cc([N+](=O)[O-])cc(C=NNC(=O)C(C)Nc2ccccc2C)c1O (configuration not stated),.,7,.,.,.
O=C(NCc1nc2ccccc2[nH]1)C1=CC(C2CC2)CC(OCCCCO)O1 (configuration not stated),.,14,.,.,.
COc1cccc(Oc2c(C)oc3c(CN4CCOCC4)c(O)ccc3c2=O)c1,142*,2,.,23,.
COc1ccc(C(=O)Cc2ccc3c(c2)OCO3)c(O)c1,1,-1,6,6,7
Cn1c(O)c(C=NC2CCN(Cc3ccccc3)CC2)c(=O)[nH]c1=O,-5,12,-1,0,-3
O=C(NN=Cc1ccc(O)cc1)C(=O)NN=Cc1ccc(O)cc1,-7,18,.,68*,.
FC(F)(F)c1cc(-c2cccs2)nc2ncnn12,+,1,-4,11,47
COc1cc(/C=N/NC(=O)Cc2nnc(N)s2)cc(OC)c1OC,6,.,-8,6,1
Cc1c(-n2cc(C(=O)O)c(=O)c3cc(F)c(N4CCCC4)c(F)c32)c(=O)n(-c2ccccc2)n1C,-1,2,8,-1,49
Cc1ccc(-c2nc3ccccc3s2)cc1S(=O)(=O)N1CCCC1,1,5,-4,6,8
CC1(C)OC(C)(C)/C(=C\c2ccc(OCC(N)=O)cc2)C1=O,-6,0,-1,35*,.
Cc1cccc(N(C)S(=O)(=O)c2c(C)[nH]c(C)c2C(=O)N2CCCC2)c1,1,10,-2,3,54*
COc1ccc(NC(=O)N(C)CC2Oc3ccc(NC(=O)NC4CCCCC4)cc3C(=O)N(C(C)CO)CC2C)cc1 (configuration not stated),.,10,.,.,.
Cc1ccc(C)c(N(CC(=O)Nc2ccc(-c3nc4ccc(C)cc4s3)cc2)S(C)(=O)=O)c1,24,5,5,16,-5
COc1ccc(-n2c(C)cc(/C=C3\C(=N)N4N=C(CC(=O)N5CCOCC5)SC4=NC3=O)c2C)cc1,-2,6,1,46*,15
Cc1cc(N2CCOCC2)nc2ccc(NC(=O)C3CCCCC3)cc12,13,.,.,2,.
COc1cc2ccccc2cc1C(=O)N/N=C/c1ccc2c(c1)OCO2,4,.,9,42*,30
CC(Oc1ccccc1)c1nnn(Cc2ccccc2)c1-c1c(C(C)Oc2ccccc2)nnn1Cc1ccccc1 (configuration not stated),.,2,.,.,.
COC(=O)CNC(=O)c1ccc(=O)oc1,9,.,-4,63*,45
COc1cc(/C=C(/C#N)C(=O)c2c(C)[nH]c3ccccc23)ccc1OCC#N,3,.,1,38*,23
Cc1ccc2c(c1)C1C(CO2)C(c2ccccc2)[C@]2(C)C(=O)NCC(=O)N12 (some centres not stated),.,11,.,.,.
O=C(Nc1nc2cc3c(cc2s1)OCCO3)c1cccc(N2C(=O)CCC2=O)c1,4,6,-5,31*,3
O=C(NCc1ccc(F)cc1)c1cnccn1,2,23,5,7,-8
CC1CN(C(C)CO)C(=O)c2cccc(NC(=O)C3CC3)c2OC1CN(C)CC1CCCCC1 (configuration not stated),.,10,.,.,.
C#CCOCCOCCOCCNc1nc(N2CCN(C(=O)CCCCCCCCCCNC(=O)Cn3cc(CC(C)O)nn3)CC2)nc(N2CCN(C(=O)CCCCCCCCCCNC(=O)C(C(C)O)n3cc(C)nn3)CC2)n1 (configuration not stated),.,-7,.,.,.
SMILES,FBA Mtb inh,Mtb hypoxia rep,Mtb bLac sens,GDH-TPI counter,DUSP3 inh
O=c1c(OCc2ccccc2)cccn1Cc1ccccc1,1,.,.,1,.
CCN(CC)C(=O)CSc1nc2cc(OC)c(OC)cc2c(=O)n1Cc1ccc(Cl)cc1,27*,11,7,-5,24
COc1cccc(/C=N/NC(=O)C(=O)N/N=C/c2cccc(OC)c2OC)c1OC,0,.,5,19,4
CCOc1cc(C=NNc2nn3cnnc3c3ccccc23)ccc1O,.,-12,.,.,.
CC(=O)Oc1ccc(-c2nc3ccccc3c(=O)o2)cc1,0,19,19,-3,45
C/C=C(\C)c1nnc(NC(=O)c2ccco2)s1,-2,7,5,33*,-2
CCCCCCC[n+]1ccc(-c2cc[n+](CCCCCCC)cc2)cc1,2,81*,99,5,-2
CCC(=O)Nc1c(OC(=O)CC)ccc2c(C)cc(=O)oc12,140*,.,-7,10,5
CC1=CC=CN2C1=NC(=O)CC2(C)C(=O)N(CC(=O)NC1CCCC1)Cc1ccccc1 (configuration not stated),152*,8,-3,10,26
COC(=O)C1=C(c2cccc(OCc3ccccc3)c2)CC2CCC1N2C(=O)NCc1ccc(C(F)(F)F)cc1 (configuration not stated),.,4,.,.,.
CCCN1CCN(C(=O)c2cc3c(s2)-c2ccccc2OC3)CC1,186*,.,?,33*,37
CCCc1cc(=O)oc2c(C)c(OCC(=O)N3C[C@H]4C[C@@H](C3)c3cccc(=O)n3C4)ccc12,9,.,-3,21,13
COc1ccc(CCNC(=O)c2cc3c(=O)n4cccc(C)c4nc3n(Cc3ccncc3)c2=N)cc1,.,.,.,.,31
N/C(=N\OC(=O)c1ccccc1F)c1cccc([N+](=O)[O-])c1,-1,.,56,-2,51*
CN1CCN(C(=O)c2cc3c(=O)n4ccccc4nc3s2)CC1,+,6,-4,10,8
COC(=O)c1ccc(CN2CCCC(C(=O)Nc3cccc(-n4cccn4)c3)C2)cc1 (configuration not stated),3,-3,70,8,52*
COc1ccc2c(c1OC)c(=O)n1c3ccc(OC(C)C(=O)NCCCN4CCOCC4)cc3c3ccnc2c31 (configuration not stated),153*,.,-6,3,33
CS(=O)(=O)c1ccc2nc(NC(=O)c3ccc(Cn4cc(Br)cn4)o3)sc2c1,18,0,-2,31*,0
O=c1[nH]c2ccccc2nc1/C=C/c1ccc(F)cc1,9,5,4,8,26
CCC(=Nc1ccccc1O)C1=C(O)CC(c2ccccc2)CC1=O (configuration not stated),2,70*,98,1,-8
N#C/C(=C(\O)c1ccco1)c1ccccn1,9,.,3,8,-1
C=CCn1c(SCC(=O)N2CCOCC2)nc2sc(C)c(C)c2c1=O,-5,-8,6,21,51*
COc1ccc(C(=O)NCCCN2CCCC2=O)cc1,5,.,-2,3,-6
COc1ccc(-c2ccc(C#N)c(SCC(=O)NCc3ccco3)n2)cc1OC,+,-13,-4,46*,17
COC(=O)Cc1cc(=O)oc2cc(OC)ccc12,119*,6,-5,15,-4
SMILES,FBA Mtb inh,Mtb hypoxia rep,Mtb bLac sens,GDH-TPI counter,DUSP3 inh
C=CCn1cc(C(=O)OC)c(=O)c2cc(S(=O)(=O)N3CCC(C)CC3)ccc21,2,4,-1,32*,.
Nc1c(S(=O)(=O)c2cccs2)c2nc3ccccc3nc2n1Cc1cccs1,119*,-1,0,13,19
Cc1cc2c(C)nc(-c3ccccc3)nc2o1,2,2,-9,1,11
O=C(CNC(=O)c1ccccc1)NCCc1ccc(O)c(O)c1,1,.,-5,-2,59*
CCN(CC)c1ccc(C2=NNC(=O)CC2C)cc1[N+](=O)[O-] (configuration not stated),-6,8,4,31*,-8
CC(c1ccccc1)n1c(N2CCNCC2)nc2c1c(=O)[nH]c(=O)n2C (configuration not stated),0,5,4,7,56*
O=C(/C=C/c1ccc(F)cc1)Nc1ccc2[nH]c(=O)[nH]c2c1,2,7,3,42*,27

# Compound activity as filed in PubChem.
